Assay results: PubChem BioAssay AID1445 (SRMLSC, 2008)
The whole screen tested about 220,000 compounds, of which about 910 (0.41%) were called active.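 The calls were made as follows: active = primary inhibition above the hit cutoff, then over 50% inhibition at one or more dose response concentrations (cut at about 23% in these data, passing the limit was not always enough); inconclusive = conflicting primary data, or primary hits not chosen for dose response; inactive = low primary inhibition, or under 50% at every dose.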 The entries come from a sample that favours actives as a whole. Measured potencies and affinities stand elsewhere.

These compounds were tested against Aminopeptidase N (Plasmodium falciparum (isolate 3D7)) (UniProt O96935) (assay: P. falciparum M1AAP inhibitors, biochemical, fluorogenic H-Leu-NHMec substrate, 1536-well (AID 1445;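 also: plate controls were DMSO full reaction for no effect and no enzyme background for full effect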)). Conditions: recombinant M1AAP, H-Leu-NHMec fluorogenic kinetic assay; at 30 µM, active compounds read high unless noted.
Chain of Aminopeptidase N (Plasmodium falciparum (isolate 3D7)) (O96935 whole entry, looked up): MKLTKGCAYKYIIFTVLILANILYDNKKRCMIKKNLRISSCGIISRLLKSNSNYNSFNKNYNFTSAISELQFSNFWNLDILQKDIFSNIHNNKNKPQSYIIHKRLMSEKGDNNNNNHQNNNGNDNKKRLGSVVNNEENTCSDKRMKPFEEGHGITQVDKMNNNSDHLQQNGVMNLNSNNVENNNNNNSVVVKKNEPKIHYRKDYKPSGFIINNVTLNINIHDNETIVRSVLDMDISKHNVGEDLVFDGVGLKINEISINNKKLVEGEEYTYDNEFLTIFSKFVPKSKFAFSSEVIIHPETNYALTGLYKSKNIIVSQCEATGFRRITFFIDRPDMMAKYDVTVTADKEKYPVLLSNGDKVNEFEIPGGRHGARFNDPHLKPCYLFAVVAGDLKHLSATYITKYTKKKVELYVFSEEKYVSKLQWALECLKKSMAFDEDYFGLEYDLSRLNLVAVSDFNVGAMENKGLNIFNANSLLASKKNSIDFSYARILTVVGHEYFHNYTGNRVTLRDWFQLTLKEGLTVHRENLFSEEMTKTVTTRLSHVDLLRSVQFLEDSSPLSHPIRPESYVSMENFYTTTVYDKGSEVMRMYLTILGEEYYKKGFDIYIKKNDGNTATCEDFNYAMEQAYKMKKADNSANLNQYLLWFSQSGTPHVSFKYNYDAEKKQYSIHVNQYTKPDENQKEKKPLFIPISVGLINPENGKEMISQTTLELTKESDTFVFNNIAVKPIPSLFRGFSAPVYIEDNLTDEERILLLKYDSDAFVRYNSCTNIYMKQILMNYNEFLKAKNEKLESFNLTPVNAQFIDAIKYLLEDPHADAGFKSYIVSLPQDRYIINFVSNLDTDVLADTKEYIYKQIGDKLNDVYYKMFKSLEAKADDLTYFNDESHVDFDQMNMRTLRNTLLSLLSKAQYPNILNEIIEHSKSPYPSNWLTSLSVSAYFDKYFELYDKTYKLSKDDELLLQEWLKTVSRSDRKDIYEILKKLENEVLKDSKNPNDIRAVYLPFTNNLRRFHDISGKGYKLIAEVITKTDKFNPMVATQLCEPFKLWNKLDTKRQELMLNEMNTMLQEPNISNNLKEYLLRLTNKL

inhibition, inactive:
Cc1[nH][nH]c(=O)c1C(c1ccc([N+](=O)[O-])cc1)c1c(C)[nH][nH]c1=O -16.2%, Cc1cccc(-n2cc(CNCCc3nc(C)cc(C)n3)c(-c3cccc(F)c3)n2)c1 0.33%, COc1ccc(N=C2NC(=O)/C(=C/c3ccco3)S2)cc1 7.45%, CC(C)CC(C(=O)NCc1ccccn1)N1C(=O)c2ccccc2C1=O (centres undefined) 13.1%, O=C(Nn1c(C2CCCCC2)nc2ccccc2c1=O)c1ccc([N+](=O)[O-])cc1 2.98%, O=c1cc(-c2ccccc2Cl)oc2c(NS(=O)(=O)c3ccccc3OC(F)(F)F)ccc(O)c12 3.26%, CC(=O)c1ccc(OCc2cc([N+](=O)[O-])cc3c2OCOC3)cc1 0.98%, C/C(=N\NC(=O)COc1cccc(Cl)c1)c1ccc2c(c1)OCCO2 3.02%, COc1cccc(OC)c1C(=O)Nn1c(-c2cccc(C)c2)nc2ccccc2c1=O 6.13%, O=[N+]([O-])c1cc(S(=O)(=O)N2CCCC2)ccc1NCCCN1CCOCC1 4.04%, COc1cc(C(=O)NCc2cn3ccccc3n2)cc(OC)c1OC 9.74%, CSc1cccc(NCc2ccc([N+](=O)[O-])cc2)c1 7.42%, COc1ccccc1NC(=O)c1cc([N+](=O)[O-])ccc1NCCN1C(=O)CCC1=O 10.1%, CC(=O)Nn1cnc2c(c1=O)C1(CCCCC1)Cc1ccccc1-2 4.35%, CCOC(=O)c1cc(-c2csc(-c3cccc(Cl)c3)n2)on1 -3.06%, CCOc1ccc(N2C(=O)C(=O)/C(=C(/O)c3ccccc3)C2c2ccccc2[N+](=O)[O-])cc1 (centres undefined) 5.86%, CCOC(=O)c1c(-c2ccc(OC)cc2)csc1NC(=O)CSc1ccccc1 9.31%, Cc1oc(-c2cccs2)nc1CN1CC[C@@](O)(c2ccccc2)[C@H]2CCCC[C@@H]21 4.34%, Cc1ccc(C(=O)Nc2c(-c3cccs3)c(=O)c3ccccc3n2C)cc1 5.78%, Cc1cccc2cc(CN(C(=O)c3cnccn3)C3CCCCC3)c(Cl)nc12 5.74%, CC(C)NS(=O)(=O)c1ccc(CCC(=O)Nc2ccc3c(c2)OCO3)cc1 9.11%, CC1(C)NC(=O)N(CCCCOc2ccccc2[N+](=O)[O-])C1=O 1.49%, CCOC(=O)COc1cc2oc(=O)cc(C)c2cc1[N+](=O)[O-] 1.36%, COc1cc(/C=C2\SC(c3ccc(C)cc3)=NC2=O)cc(OC)c1OC -0.48%, Cc1ccc2nc(NC(=O)CSc3nncc(=O)n3N)sc2c1 -3.78%, CN1C(=O)/C(=N/OC(=O)c2ccccc2)c2ccccc21 -0.99%, Cc1cc(Cl)c2ccc(Cl)cc2n1 0.44%, Cc1ccsc1C1NC(=O)c2c(sc3c2CCCC3)N1 (centres undefined) -10.2%, COc1ccc(NC(=S)NC(=O)/C=C/c2cccs2)cc1 10.7%, N#Cc1c(-c2ccccc2)c(C#N)c2nc3ccccc3n2c1N 3.17%, Cc1cc(NS(=O)(=O)c2ccc(NC(=O)C(C(C)C)N3C(=O)c4ccccc4C3=O)cc2)nc(C)n1 (centres undefined) 11.3%, O=C(Cn1nnc(-c2ccc3c(c2)OCO3)n1)N1CCOCC1 0.39%, Cc1ccc(/C=C2\SC(=S)N(C(Cc3ccccc3)C(=O)O)C2=O)cc1 (centres undefined) 14.4%, Cc1cccc(NC(=O)CN2C(=O)COc3ccc(Cl)cc32)c1C 0.78%, O=S(=O)(Nc1cccnc1)c1cccc(Cl)c1 -0.41%, CC1(C)Oc2ccc3ccc(=O)oc3c2-c2cnoc21 50.2%, CCC1CCCCN1C(=O)CCc1nnc(C2CCCCC2)o1 (centres undefined) 0.86%, O=S(=O)(NC1CCCC1)c1ccc(S(=O)(=O)N2CCCN(Cc3ccccc3)C2)cc1 0.63%, O=C(COc1ccccc1)Nc1ccc([N+](=O)[O-])cc1 3.2%, O=c1[nH]c2cc(Cl)c([N+](=O)[O-])nc2[nH]1 11.7%, CSc1nc(N(C)CCO)c2sc3nc(-c4ccco4)c4c(c3c2n1)CCC4 11.4%, O=S(=O)(Cc1ccccc1)Nc1ccc(Br)cn1 1.35%, Cc1ccc(C(=O)NCCN2CCNC2=O)cc1 -8.25%, Nn1c(SCC(=O)Nc2cc(S(=O)(=O)N3CCOCC3)ccc2Cl)nnc1-c1cccnc1 6.37%, O=c1c2ccccc2nnn1Cc1ccccc1Cl -2.79%, CCCn1c(OC)nc2c1c(=O)n(C)c(=O)n2C 1.88%, COc1cc(Cl)c(C)cc1NC(=O)c1ccc2c(SCC(=O)O)c3c(nc2c1)CCCC3 39.2%, O=C(Nc1ccncc1)Nc1ccccn1 3.11%, COc1cc(OC)c(NC(C)C(=O)N2CCCC2)cc1Cl (centres undefined) 11.4%, Cc1ccc(S(=O)(=O)Nc2cccc(-c3cn4ccsc4n3)c2)cc1 7.08%, CCOC(=O)CNS(=O)(=O)c1ccc2c3c(cccc13)C(=O)N2CC 7.58%, CCn1c2ccccc2c2nnc(SCC(=O)Nc3c(C)n(C)n(-c4ccccc4)c3=O)nc21 0.94%, Fc1ccc(-c2nc3c(Cl)cc(C(F)(F)F)cn3c2Cl)cc1 -1.92%, COc1cccc(CNc2cnc3ccccc3c2)c1O 2.44%, CCOC(=O)c1cc2sccc2n1CC(=O)OC 5.03%, COC(=O)c1cn(-c2ccccc2)c(=O)c2ccccc12 0.56%, CC(C)C(=O)N1CCC(CN=CC2=C(O)CC(C)(C)CC2=O)CC1 6.11%, COc1ccc(-n2c(SCC(=O)NCc3ccco3)nnc2-c2c[nH]c3ccccc23)cc1 3.42%, CC(=O)Nc1cccc(/C(C)=N/NC(=O)c2cc(-c3ccncc3)nc3ccccc23)c1 10.5%, COc1ccc(C(=O)Nn2c(SCC(=O)NCc3ccco3)nc3ccccc3c2=O)cc1 1.81%, O=c1[nH]c(SCc2ccccc2Cl)nc2c1CCC2 -1.92%, CCOc1ccc(S(=O)(=O)Nc2cc(OC)ccc2OC)cc1 4.04%, CC1=NNC(=O)C1Oc1ccccc1 (centres undefined) 3.86%, O=C(Nc1nccs1)c1ccc(NC(=O)C2CC=CCC2C(=O)O)cc1 (centres undefined) 8.55%, CC1CCc2c(sc3nc(CSc4n[nH]c(N)n4)[nH]c(=O)c23)C1 (centres undefined) -10.6%, O=C(NCCCc1ccccc1)c1cc([N+](=O)[O-])ccc1Cl 3.08%, Cc1ccc(OCCCNCCO)c(Br)c1 9.5%, CCN1CCN(C(=O)CSCc2nc(-c3ccc(OC)c(OC)c3)oc2C)CC1 1.5%, CCn1ccnc1CN(C)Cc1nc(-c2cccc(Cl)c2)no1 -7.75%, N=C1S/C(=C\c2ccco2)C(=O)N1c1ccc2c(c1)OCO2 10%, COc1ccc(-c2nn(-c3ccccc3)cc2CNCCN2CCOC2=O)c(F)c1 -5.99%, O=C(Nc1scc(-c2ccccc2)c1C(=O)O)c1ccco1 13.6%, O=C(CSc1nc2nc(-c3cccs3)cc(C(F)(F)F)c2c(=O)[nH]1)Nc1ccc(F)c(F)c1 12.9%, COc1ccc(C2=NOC(C(=O)Nc3cc(C)on3)C2)cc1OC (centres undefined) 9.84%, O=C1CCCN1CCC1CCCCN1Cc1nc(-c2cnccn2)no1 (centres undefined) -4.06%, CN1CCc2c(sc(NC(=O)c3ccc(S(=O)(=O)N4CCc5ccccc54)cc3)c2C(N)=O)C1 5.03%, Cc1cccn2c(=O)c3cc(C(=O)NCC4CCCO4)c(=N)n(CCN4CCOCC4)c3nc12 (centres undefined) 8.4%, CCN1CCN(C(=O)C2CCN(Cc3cc(Cl)ccc3O)CC2)CC1 0.1%, COC(=O)C1=NN(C(=O)c2cccc(Cl)c2)C(O)(C(C)(C)C)C1 (centres undefined) 33.3%, COc1ccc(NC(=O)Cn2nnc(C(=O)NCCc3ccc(OC)c(OC)c3)c2N)c(OC)c1 0.32%, CCCCCCC(=O)N(O)C1CC(=O)N(c2ccc(C)cc2)C1=O (centres undefined) 35.5%, O=c1oc2ccccc2nc1/C=C(O)/C=C\c1ccccc1 5.28%

inhibition, active:
Cc1cccc(C(=O)NNC(=O)c2ccc(Cl)cc2)c1O 27.7%, O=C1CS/C(=C/C(=O)c2ccccc2)N1 25.3%, Cc1nnc(NC(=O)c2sc3ccccc3c2Cl)s1 27.1%, Cc1onc(-c2ccccc2Cl)c1C(=O)Nc1cccc(-c2cn3cccnc3n2)c1 26.2%, N#C/C(=C\c1ccc(O)c(O)c1)S(=O)(=O)c1ccccc1 24.6%, O=C(Nc1ccc(-n2ccnc2P(=O)(O)c2ccccc2)cc1)c1ccccc1Cl 75.1%, O=c1nc(/C=C/c2ccc(-c3ccc(F)cc3)o2)cc(C(F)(F)F)[nH]1 27.6%, Cc1ccc2c(c1)-c1c(cnn1CC(=O)N1CCCN(Cc3ccccc3F)C1)CO2 26.4%, CSc1cccc(-n2cc(-c3ccc4c(c3)OCO4)[nH]c2=O)c1 25.8%, CCCS(=O)(=O)N1CCC(C(=O)c2cccc(C(F)(F)F)c2)CC1 23.4%, C=CCn1c(SCC(=O)NC23CC4CC(CC(C4)C2)C3)nc(O)cc1=O 24.7%, Cc1ccc(-n2c(SCc3cn4ccsc4n3)nc3ccccc3c2=O)cc1 25.9%
